# MCF10A rereplic – inducers of DNA re-replication in MCF 10A breast cells | AID 624296 | MCF 10A DNA re-replication, Hoechst nuclear intensity, 48 h | Potency, µM (highest dose often 46.1 µM), for the others: at the top dose activity, positive = re-replication, actives largely listed as activators | 350,000 tested, 2.9% active; also: % of control where 0% means no effect; nearly all actives have a fitted effect of over 50% in size
# HT1080NT lethal – kills 2HG-producing HT-1080-NT fibrosarcoma cells; HT-1080-NT fibrosarcoma viability, CellTiter-Glo ATP luminescence, 48 h; Potency, µM (highest dose often 46.1 µM), for inactives: at the top dose activity, negative = less viability, actives largely listed as cytotoxic; 360,000 tested, 1.6% active;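 also: NT is the 2HG producing partner of a matched IDH1 knockdown line; 0% = DMSO-treated cells and -100% = media-only wells without cells; nearly all actives have a fitted effect of over 55% in size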
#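 HT-1080-NT; 750 cells/well; 5% FBS RPMI; 48 h compound, 37 degrees C; CellTiter-Glo luminescence; curve fitting and curve-class assignment.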
# HT1080 IDH1KD tx – kills HT-1080 cells with IDH1 knockdown; AID 686971; HT-1080 IDH1 knockdown viability, ATP luminescence, 48 h; 360,000 tested, 2% active; Potency, µM (series often up to 46.1 µM), without a hit: at the top dose activity, negative = toxicity, most hits filed as cytotoxic;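 also: 0% = DMSO wells and -100% = cell-free medium wells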
#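 Cytotoxicity counter-line: IDH1KD HT-1080, 48 h, CellTiter-Glo. Curves classed by r2, magnitude and activity.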
# KB-3-1 cytotox – KB-3-1 parental cell cytotoxicity. Potency, µM (series often up to 46.1 µM), actives largely listed as cytotoxic. KB-3-1 viability, CellTiter-Glo ATP luminescence, 72 h. AID 1347075. 400,000 tested, 1.4% active; also: % is scaled to controls: 0 for no effect and ±100 for the full control effect; nearly all actives have a fitted effect of over 60% in size
#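 Multi-concentration cytotoxicity screen in KB-3-1 cells grown in DMEM lacking phenol red with 10% FBS. After 72 h at 37 °C with compound, ATP-dependent luminescence was recorded.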
# SW480 rerep – inducers of DNA re-replication in SW480 colon cancer cells; SW480 DNA re-replication, Hoechst DNA content imaging, 48 h; 340,000 tested, 1.8% active; Potency, µM (top dose mostly 46.1 µM), inactives show top-dose re-replication activation, actives largely listed as activators; also: % of control where 0% means no effect; nearly all actives have a fitted effect of over 55% in size
#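 Compounds, transferred as 23 nL by pin tool, were incubated with cells for 48 hr; DNA content per nucleus was then quantified by Hoechst staining and fluorescence plate imaging.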
# KB-V1 cytotox – KB-V1 MDR subline cytotoxicity | AID 1347076 | Potency, µM (top dose mostly 46.1 µM), actives largely listed as cytotoxic | 400,000 tested, 3.4% active | KB-V1 MDR cells viability, CellTiter-Glo, 72 h; also: % is scaled to controls: 0 for no effect and ±100 for the full control effect; nearly all actives have a fitted effect of over 60% in size
#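 KB-V1, DMEM (no phenol red) + 10% FBS; cpd pin-transferred, titration series; 72 h, 37 degrees C; CellTiter-Glo, luminescence. Data normalized, curve-fit.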
# The depositor's hits bear a star; i = inactive; ? = inconclusive; nt = no result given; [ ] = remark or other dose. The list is not random: actives were taken first. Their share in the collection is about 7.9%. Calls follow the shape of the dose curve; as a rule, active = well fitted curve in the direction sought with a large enough effect; inconclusive = small, poorly fitted or top-dose-only effect, or another doubt; inactive = no such curve, though single readings can be large; an effect the other way counts as inactive or inconclusive. Potency is read from the fitted curve at half-maximal effect.
SMILES,MCF10A rereplic,HT1080NT lethal,HT1080 IDH1KD tx,KB-3-1 cytotox,SW480 rerep,KB-V1 cytotox
COc1c(/C=N/NC(N)=S)c(C)nn1-c1ccccc1,3.5%,7.6%,10.0%,?,3.0%,9.2µM*
C/C(=N/NC(=O)c1cccs1)c1ccc(N2CCOCC2)cc1,-1.6%,-2.8%,0.0%,i,0.517µM*,i
Cc1ccc(C(=O)c2oc3ccccc3c2NC(=O)c2cc(=O)c3ccccc3o2)cc1,nt,nt,nt,i,nt,?
Cc1cc(=O)[nH]c2ccc(O)cc12,nt,nt,nt,i,nt,i
CCOC(=O)C1CCN(S(=O)(=O)c2cc(-c3cc(C)no3)ccc2OC)CC1,nt,nt,nt,i,nt,i
COC(=O)c1c(NC(=O)/C=C/C(=O)O)sc(C)c1-c1ccc(C)c(C)c1,16.4µM*,?,?,?,?,i
CN(C)CCNc1ccc(CO)c2oc3ccc(O)cc3c(=O)c12,26.6%,?,20.6µM*,16.4µM*,?,i
COc1ccc(/C=N/OC(=O)Nc2ccccc2OC)cc1,7.31µM*,9.2µM*,5.8µM*,10.3µM*,?,9.2µM*
COc1ccc(C(=O)Nc2cccc([N+](=O)[O-])c2)cc1Br,5.4%,?,-29.2%,i,-8.1%,i
CNCC(C)COc1ccccc1OCc1ccccc1 (stereo not given),-0.4%,-11.6%,-19.6%,i,9.6%,20.6µM*
Oc1c(C(Nc2cccnc2)c2ccc(C(F)(F)F)cc2)ccc2cccnc12 (stereo not given),nt,nt,nt,i,nt,i
Cc1ccc2c(/C=C/c3ccc(N(C)C)cc3)ccnc2c1C,nt,nt,nt,i,nt,?
CCCNC(=O)C1CCN(c2ccc(S(=O)(=O)N3CCOCC3)cc2Cl)CC1,2.2%,4.6%,3.3%,i,1.3%,?
O=C(COC(=O)c1cc([N+](=O)[O-])ccc1N1CCOCC1)Nc1ccc(Cl)cn1,?,-0.9%,-5.5%,?,?,13µM*
O=C(CSc1ccc2ccccc2c1Br)Nc1cccc(S(=O)(=O)NC2=NCCCCC2)c1,?,18.4µM*,16.4µM*,i,0.8%,i
N#CC(C#N)c1ccnc2ccccc12,nt,-2.7%,1.2%,i,nt,i
COc1ccc(CCNC(=O)CCc2c(C)nc3c4cccnc4nn3c2C)cc1OC,nt,nt,nt,i,nt,i
COc1cccc(-c2nc(CN3CCN(C(=O)c4ccco4)CC3)c(C)o2)c1OC,nt,6.9%,1.3%,i,nt,i
COc1ccc2oc(=O)c(C(=O)NCCc3c(C)[nH]c4ccc(Br)cc34)cc2c1,nt,nt,nt,i,nt,?
CCn1c(=O)c(C(=O)Nc2ncccc2C)c(O)c2ccccc21,15.6%,-8.4%,-29.6%,?,24.2%,4.61µM*
Cc1nc(OCC(=O)c2ccc(Cl)cc2)c(C#N)c2c1COC(C)(C)C2,4.61µM*,2.3%,2.6%,i,20.6µM*,i
CCNC(=O)/C(C#N)=C/c1c(N(Cc2ccccc2)Cc2ccccc2)nc2ccccn2c1=O,11.7%,23.1µM*,?,?,-158.5%,2.91µM*
CC1(C(=O)NS(=O)(=O)C2CC2)CCN(C(=O)c2cc3ccccc3s2)C1 (stereo not given),nt,1.6%,14.0%,i,nt,?
CC(=O)N1CCN(c2ccc(NC(=O)c3ccc([N+](=O)[O-])o3)cc2Cl)CC1,3.26µM*,3.26µM*,6.51µM*,?,?,?
CCOC(=O)C1=C(C)N(C[C@@H]2CC[C@@H](Cc3ccc4cc(OC)ccc4c3)O2)C(=O)NC1c1ccc(OC)cc1 (stereo not given in full),4.11µM*,1.0%,-0.8%,i,?,?
SMILES,MCF10A rereplic,HT1080NT lethal,HT1080 IDH1KD tx,KB-3-1 cytotox,SW480 rerep,KB-V1 cytotox
C=CCSc1nc2ccccc2n1C(=O)/C=C/c1cc(OC)c(OC)c(OC)c1,3.26µM*,5.01µM*,2.24µM*,i,?,?
CC(=O)Nc1cccc(OCCCNC(=O)c2ccc(C(C)(C)C)cc2)c1,-0.4%,?,14.6µM*,?,3.5%,i
COc1ccccc1-c1cnc(C(O)c2ccccc2)[nH]1 (stereo not given),nt,-7.5%,?,i,nt,?
CCCCSc1nnc2[nH]c(=O)cc(N)n12,5.7%,5.8%[9.24 µM],-5.6%,i,-5.6%,8.2µM*
COC(=O)c1c(NC(=O)CCl)sc(C(=O)N2CCOCC2)c1C,?,7.31µM*,18.4µM*,?,?,?
COCCCNC(=O)c1cc2n(n1)CCCN(Cc1ccc(C)cc1)C2=O,nt,nt,nt,i,nt,i
CC(C)C(OC(=O)C1=Cc2ccccc2OC1)C(=O)NCC1CCCO1 (stereo not given),16.4µM*,-5.0%,3.3%,i,-8.2%,i
CCOc1cc(CNC(=O)C2CCN(c3nc4ccccc4[nH]3)CC2)cc(OCC)c1OCC,nt,nt,nt,i,nt,i
